This excerpt belongs to a sample that is enriched for hits.
GFP derepression: qHTS Assay for Epigenetic Modulators. mouse C127i GFP locus derepression, cytometry, 30 h. Potency, µM (highest dose often 46.1 µM), for the others: at the highest dose GFP derepression (activation). hit rate 0.09% among 68,000; further: % of control where 0% means no effect
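Murine C127i mammary cells carrying a silenced, stably integrated CMV-driven GFP reporter were treated with compound for 30 hours at 37 C. After PBS washes, GFP-positive cells were counted by laser-scanning microplate cytometry.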
USP2a inh: qHTS Assay for Inhibitors of Ubiquitin-specific Protease USP2a; USP2a enzymatic assay, qHTS inhibition; Potency, µM (titrated, usually from 38.3 µM), without a hit: at the top dose activity change, negative = inhibition, most hits filed as inhibitors; AID 927, 2007; hit rate 0.1% among 60,000; further: potency means the concentration at half of the fitted maximal effect; nearly all actives have a fitted effect of over 60% in size
Target sequence (O75604 whole entry, looked up): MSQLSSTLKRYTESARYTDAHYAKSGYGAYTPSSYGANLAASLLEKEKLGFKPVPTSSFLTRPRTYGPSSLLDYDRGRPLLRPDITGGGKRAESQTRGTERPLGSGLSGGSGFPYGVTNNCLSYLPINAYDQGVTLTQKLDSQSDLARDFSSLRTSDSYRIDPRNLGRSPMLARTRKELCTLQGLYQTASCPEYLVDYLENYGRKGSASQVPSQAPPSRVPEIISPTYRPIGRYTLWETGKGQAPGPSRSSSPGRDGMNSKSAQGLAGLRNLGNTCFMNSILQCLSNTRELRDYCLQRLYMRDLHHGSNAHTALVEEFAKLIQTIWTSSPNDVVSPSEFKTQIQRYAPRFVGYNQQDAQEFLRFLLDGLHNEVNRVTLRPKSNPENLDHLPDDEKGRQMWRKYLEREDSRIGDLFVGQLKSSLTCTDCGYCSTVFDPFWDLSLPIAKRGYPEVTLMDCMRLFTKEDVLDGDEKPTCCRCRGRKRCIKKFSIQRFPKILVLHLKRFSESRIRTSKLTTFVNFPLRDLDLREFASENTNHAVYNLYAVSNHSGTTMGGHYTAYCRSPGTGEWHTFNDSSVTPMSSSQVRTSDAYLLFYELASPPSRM
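Coupled readout: USP2-cleaved Ub-PLA2 (20nM final) turns over NBD C6-HPC (20uM final), Ex 460nm/Em 535nm after 2.5 h, time-zero read flagging artifacts. Enzyme (20nM final, pH 8.0 Tris) given 30 min RT with compound first; NEM defines full inhibition.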
UbGFP stabilizer: Ubiquitin-GFP Assay; 67,000 tested, under 10 active; Ubiquitin-GFP reporter cells, proteasome inhibition, GFP fluorescence; response scale: untreated = 0%, 10 µM MG-132 = 100%; AID 526, 2006; Potency, µM (highest dose often 45.9 µM), for the others: top-dose activation (GFP accumulation), actives largely listed as activators; active means well fitted activation curve with a large enough effect, not every such curve was filed as active; inconclusive means small, poorly fitted or top-dose-only effect, or another doubt; inactive means no such curve, though single readings can be large or run the other way; further: potency means the concentration at half of the fitted maximal effect
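Reporter cells (U2OS, ubiquitin-G76V-GFP fusion) are plated overnight, then treated 4 hr at 37 °C with compound titrations from 46 uM down to 2.9 nM. Activity is scaled against untreated cells and 10 uM MG-132.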
GBA activity: Glucocerebrosidase; Potency, µM; Lysosomal acid glucosylceramidase (Homo sapiens), P04062; hit rate 1.1% among 48,000; purified enzyme, resorufin glucoside fluorescence (screen aimed at inhibitors), 20 min; in the data active means potency below about 15 µM; inconclusive means mostly about 16 µM to 33 µM;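 further: potency means the concentration at half of the fitted maximal effect; the screen sought inhibitors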
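Compounds titrated against 0.2 nM normal enzyme, 30 uM resorufin beta-D-glucopyranoside substrate, citrate/phosphate buffer with taurocholate and tween-20, pH 5.9. Reaction ran 20 min at room temperature; fluorescence (Ex 548/Em 600) gave AC50.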
HBB splicing: qHTS Assay for Modulators of Hemoglobin Beta Chain Splicing; hit rate 0.06% among 65,000; HBB splicing reporter cell assay, activation; EGFP reporter with mutant IVS2-654 intron; response scale: normalised to 500 nM splice-correcting PNA; Potency, µM (highest dose often 46.1 µM), inactives show top-dose activation, actives largely listed as activators; further: potency means the concentration at half of the fitted maximal effect; 0% is about no effect
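HeLa cells stably expressing EGFP interrupted by mutant beta-globin intron 2 (IVS2-654), 500/well in 2% FCS. Treated with compound for 2 days at 37C. Splicing correction scored as total well GFP intensity (488 nm excitation, 500-520 nm emission); 500 nM antisense PNA served as control.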
* hit, by the source's call; i = inactive; u = inconclusive; x = not tested or not shown; [ ] = dose if it differs, or a comment. Unless noted, the call rests on the fitted dose curve; in most records, active means well fitted curve in the direction sought with a large enough effect; inconclusive means small, poorly fitted or top-dose-only effect, or another doubt; inactive means no such curve, though single readings can be large; an effect the other way counts as inactive or inconclusive.

SMILES | GFP derepression | USP2a inh | UbGFP stabilizer | GBA activity | HBB splicing
COc1ccc(N(CC(=O)Nc2ccc3c(c2)OCCO3)S(=O)(=O)c2c(C)noc2C)cc1 | 0% | 37% | -12% | 12* | -3%
COc1ccc(Br)cc1C(=O)Nc1ccc(N2CCN(S(C)(=O)=O)CC2)cc1 | -4% | 26% | -2% | 12* | -2%
CCN(CC)CCn1c(-c2ccccc2)nc2c(NCCO)nc(C)nc21 | x | x | -5% | x | 0%
Oc1cccc2ccc(SSc3ccc4cccc(O)c4n3)nc12 | 3%[9.22 µM] | x | -5%[9.17 µM] | x | 5%[9.22 µM]
O=C(Cn1c(=O)[nH]n(-c2ccccc2)c1=O)N1CCCc2ccccc21 | -4% | 1% | 0% | 9* | -3%
CCCCC(=O)N(CCOC)c1nnc(-c2ccc(OC)cc2)s1 | 2% | 2µM* | 0% | >77 | x
CCN1CCN(c2ccc(NC(=O)COc3ccccc3Cl)cc2)CC1 | -2% | 7% | 9% | 15* | x
CC(=O)Nc1ccc(N2CCN(C(C)=O)CC2)cc1 | 9% | -1% | u | >77 | 1%
COc1ccc(-c2cn3cc(Cl)ccc3n2)cc1OC | 3% | -5% | 3% | 2.8* | 0%[57.5 µM]
C/C=C(/C)C#N | x | x | x | x | -1%
CCNc1ncc2nc(-c3cn(C)c4ccccc34)c(=O)n(Cc3cccc(OC)c3)c2n1 | 8%[9.22 µM] | 189% | -5% | x | 5%
CS(=O)(=O)N1CCC2(CC1)CN(Cc1ccc(C#N)cc1)C2 | -2%[9.22 µM] | -1% | -4% | x | 3%
O=C(O)c1cc(NCc2cccs2)ccc1N1CCOCC1 | 0% | -4% | 22% | >77 | 6%[1.84 µM]
COc1ccc(NC(=O)N2CC[C@@]3(CCCN(C(C)=O)C3)C2)cc1 | -4%[9.22 µM] | 10µM* | -11% | x | -1%
Cc1nnc(NC(=O)c2c(F)c(F)c(F)c(F)c2F)s1 | 2% | -4% | -6% | u | 1%
CCC(C(=O)NCc1ccco1)N(C(=O)CNS(=O)(=O)c1ccc(C)cc1)c1ccccc1OC (configuration not stated) | 0% | 9% | 2% | >77 | x
Cc1cccc2cc(C(c3nnnn3CC3CCCO3)N3CCCC4(CCCCC4)C3)c(=O)[nH]c12 (configuration not stated) | 3% | 3% | -2% | >77 | 0%[57.5 µM]
COc1ccc(Nc2nc(N3CCCC3)nc3ccccc23)c(OC)c1 | 4% | 11% | 1% | 3.4* | -1%
Nc1nc(CN2CCN(c3ccc(F)cc3)CC2)nc(N2CCCc3ccccc32)n1 | 0% | 39% | 2% | 10* | 2%[57.5 µM]
COc1ccc(C(=O)Nc2nnc(C(F)(F)F)s2)cc1 | -2% | -2% | 6% | 3.3* | x
COCCN(C(=O)c1cccc(OC)c1)c1nnc(-c2ccncc2)s1 | 1% | 16% | 0% | >77 | 0%
COc1ccc2[nH]cc(CCNc3ncncc3-c3cccc(C#N)c3)c2c1 | 5%[9.22 µM] | 100% | -7% | x | 0%
COc1ccc(Nc2ncc3nc(-c4cccs4)c(=O)n(Cc4cccc(OC)c4)c3n2)cc1 | u | 179% | 3% | x | u
CCCOC(=O)C1[C@H]2C(=O)N(C(C)c3ccc(OC)cc3)C[C@]23C=C[C@H]1O3 (some centres not stated) | -3% | -2% | -8% | 13* | -1%
Cc1ccc(C(=O)Cn2c(NCCO)nc3ccccc32)cc1 | 1% | 8% | -2% | 14* | x
SMILES | GFP derepression | USP2a inh | UbGFP stabilizer | GBA activity | HBB splicing
COC(=O)CC1C(C)(C)C(O)C2CC3=C4C=C(OC)OC(c5ccoc5)[C@]4(C)CCC3[C@@]1(C)C2=O (some centres not stated) | x | 19% | x | x | x
CO[C@@H](C(C)C)[C@@H](C)[C@@H]1OC(=O)C[C@@H]1O | x | x | x | x | 1%[9.22 µM]
Brc1cnc(N2CCCC2)nc1N1CCOCC1 | 2% | -4% | 1% | 15* | 0%
Cc1cc(C(=O)CSc2nnc(Cc3ccccc3)o2)c(C)n1Cc1ccc2c(c1)OCO2 | -2% | 24% | 2% | 4* | 0%[57.5 µM]
Cc1cc(C(=O)CSc2nc3ccccc3o2)c(C)n1C1CC1 | 1% | 7% | 2% | 14* | 0%[57.5 µM]
O=C(Nc1ccc(-c2noc(CCc3ccccc3)n2)cc1)c1cccnc1 | -3% | 61% | 0% | 14* | 0%
CS(=O)(=O)c1ccc([C@H](O)[C@H](CF)NC(=O)C(Cl)Cl)cc1 | -1%[20.6 µM] | 1%[17.1 µM] | -1%[20.5 µM] | x | 1%[20.6 µM]
CC1=c2c(oc3cc(O)c(Nc4c(C)cc(O)cc4O)c(C)c23)=CC(=O)C1=Nc1c(C)cc(O)cc1O | 2%[9.22 µM] | x | -1%[9.17 µM] | x | -1%[9.22 µM]
CCOc1ccc(C2C=C(c3ccccc3)Nc3nnnn32)cc1 (configuration not stated) | -2% | 3% | -11% | 3.7* | -1%[1.84 µM]
O=C(c1ccncc1)N1CCC2(CCN(Cc3nccs3)CC2)CC1 | 5%[9.22 µM] | -5% | 9% | x | 2%
N#Cc1c(NC(=O)CSc2nnc(-c3ccccc3O)n2-c2ccccc2)sc2c1CCCC2 | -1% | 40% | 0% | 10* | -1%
COc1cccc(Cn2c(=O)cnc3cnc(Nc4cccc(OC)c4)nc32)c1 | 0%[9.22 µM] | 235% | 0% | x | 0%
Cc1onc(-c2ccccc2Cl)c1C(=O)Nc1cccc(-c2cn3cccnc3n2)c1 | 4% | 30% | 6% | 11* | 5%
Cc1cc(C)n(-c2ccc(C(=O)Nc3ccccn3)cc2)n1 | -2% | 4% | x | >77 | 0%[0.369 µM]
COc1ccc(-c2ccc(-c3noc(-c4cccc(OC)c4)n3)c(OC)n2)cc1 | 6% | -2% | -2% | 6* | 0%[57.5 µM]
Cc1ccc2cc(C(c3nnnn3CC3CCCO3)N3CCCC4(CCCCC4)C3)c(=O)[nH]c2c1 (configuration not stated) | -2% | 46% | -1% | 10* | x
CN1CCN(c2ncc3nc(CCc4ccccc4)c(=O)n(C)c3n2)CC1 | 1%[9.22 µM] | 66% | 9% | x | 0%
CCc1nnc(NC(=O)C2CCN(S(=O)(=O)Cc3ccccc3)CC2)s1 | 0% | 11% | 0% | 4.3* | x
Cc1ccc(-n2c(SCC(=O)NCC3CCCO3)nc3n[nH]c(C)c3c2=N)cc1Cl (configuration not stated) | -1% | 68% | -11% | 14* | -1%
Cn1cc(/C=N/n2cnc3sc4c(c3c2=O)CCCC4)c2ccccc21 | 2% | 32% | 4% | 12* | 3%[0.369 µM]
C=CCNc1nc(N2CCCC2)nc2ccccc12 | 2% | -1% | 1% | 11* | 0%
C/C(=C\C1CCCCC1)C(NC(=O)c1cccnc1)c1ccc(-c2ccccc2)cc1 (configuration not stated) | x | x | x | x | 1%
N#CC1=C(N)N(c2ccccc2)C2=C(C(=O)CCC2)C1c1cccs1 (configuration not stated) | 10% | 25% | 4% | 13* | 0%
